# Reference: ChEMBL document CHEMBL4513216, “Probing the Open Global Health Chemical Diversity Library for Multistage-Active Starting Points for Next-Generation Antimalarials” (ACS Infect Dis, 2020)
# Screen size: about 69,000 compounds; about 8,600 (12%) showed an effect of 50% or more. The list comes from a sample in which strong results are over-represented; it also holds similar structures and randomly drawn compounds.
# Tested on: Plasmodium berghei
# Experiment: Screen against P. berghei liver stage (PbLuc), transformed with Luciferase, at 10uM
# Assay type: functional, HepG2
# Settings: tested at 10 uM
row,SMILES,INHIBITION [%]
1,Cn1ccnc1C(=O)NC[C@@H]1OC[C@H]2CN(S(C)(=O)=O)CC[C@H]21,64.7
2,CCc1ccccc1Nc1noc2c1CN(C(=O)CCOC)CC2,-5.71
3,Cc1nc(-c2ccccc2)sc1CNC1CCc2ncnn2C1 (centres undefined),8.64
4,CCc1nc(NS(=O)(=O)c2cc(C)cc(F)c2)no1,40.9
5,O=C([C@H]1CC[C@@H]2[C@@H](CCN2C2CCCC2)O1)N1CCOCC1,-3.26
6,COCCN1C(=O)CO[C@H]2CN(Cc3ccccc3Cl)C[C@@H]21,63.4
7,O=C(NCC(F)F)c1ccc(S(=O)(=O)NCCc2ccncc2)cc1,52.2
8,Cc1ccc(NC(=O)Cn2ccc3c(=O)n(C)ccc32)cc1F,11.9
9,CN(C)CCN1CC[C@@H]2O[C@@H](COCC(=O)N3CCCC3)CC[C@@H]21,29
10,O=C(CCn1cnc2cc(F)c(F)cc21)N1CCN(C2CC2)CC1,-27.6
11,COc1c(CNCC(O)c2cccc(F)c2)c(C)nn1C (centres undefined),-47.6
12,O=C(Cc1ccccn1)N1CCc2ncnc(N3CCCC3)c2CC1,-10.3
13,O=c1c2ccccc2cnn1Cc1cncn1C1CC1,0.33
14,O=C(CCn1ncc2c(Cl)cccc21)NCC1CC1,68.9
15,COc1cc(N2CC[C@H]3O[C@@H](C(=O)NC4CCCC4)CC[C@H]32)ncn1,-5.31
16,CN(CC(=O)N1CCCC1)Cc1nc2c(cnn2C)c(=O)[nH]1,64
17,CS(=O)(=O)Nc1ccn(Cc2ccc(Cl)cc2)n1,58.2
18,Cc1cnn(CC2CCCN2CC(=O)NCc2ccccn2)c1 (centres undefined),-28.9
19,CC1CC(=O)c2cc(C(=O)N3CCc4ccccc43)c(=O)[nH]c2C1 (centres undefined),21.5
20,Cc1nc(C)n(CC2CN(CCOc3cccc(C#N)c3)CCO2)n1 (centres undefined),-5.07
21,COCCN1CCCC12CCN(Cc1cccnc1OC)CC2,26
22,Cc1nc(C)n(CC2CCCN2CC(=O)NCCC#N)n1 (centres undefined),8.38
23,O=C([C@@H]1CCO[C@@H]2CCN(CC3CC3)C[C@H]21)N1CCCCO1,61.5
24,CS(=O)(=O)N1CCO[C@@H]2CN(Cc3ccncc3)C[C@@H]2C1,18.5
25,OCCCNc1nc(O)c2c(n1)-c1ccccc1CC21CCCCC1,77.2
26,Cc1ccc(CN2CCN(Cc3cc(C)n[nH]3)CC2CCO)cc1 (centres undefined),-0.529
27,OCCOc1ccc(NCc2cc(F)cc3cccnc23)cn1,-116

row,SMILES,INHIBITION [%]
1,CN(CCc1ccccn1)C(=O)CCC1CCCN(c2cnccn2)C1 (centres undefined),27.6
2,Cc1ccnc(NCc2cccc(OCCN3CCOCC3)c2)n1,-21.1
3,Cc1ncc(CN)c(-c2cn(C)c3ccccc23)n1,9.05
4,O[C@H]1CN(CCOc2ccc(F)cc2)CC[C@@]12CCCO2,62.9
5,Cn1cnnc1C1CCCN(Cc2nc(Cc3ccccc3)no2)C1 (centres undefined),3.13
6,CC(Cc1ccco1)NC(=O)Nc1cccnc1 (centres undefined),-10.1
7,O=C(c1cncs1)N1CCOCC(Cc2ccncn2)C1 (centres undefined),11.235
8,Cc1noc2nc(C3CCN(Cc4cccnc4)CC3)cc(C(F)F)c12,48.3
9,Cc1nccn1C1CCCN(C(=O)COCC2CC2)C1 (centres undefined),22.9
10,Cc1nn(C)c(C)c1C1CCCN1Cc1ccc(C(N)=O)cc1 (centres undefined),13.3
11,Cn1cc(C(=O)N[C@@H]2CN(Cc3ccc(F)cc3)[C@@H]3CCCO[C@@H]32)cn1,-17.1
12,CS(=O)(=O)CCNC(=O)N1CC2(CCCC2)c2ccccc21,-8.91
13,CC(=O)OC1CN(c2nc3c(C(F)(F)F)cccc3s2)C1,-107
14,c1ccc(Cn2cc(CNCC3CNc4ccnn4C3)cn2)cc1 (centres undefined),9.54
15,CN(C)C[C@]12COC[C@H]1CN(Cc1ccccn1)C2,87.7
16,CCc1nc(CN2CCCC2C(=O)NC)cs1 (centres undefined),49
17,O=C(c1cccnc1)N1CCCC1c1nc(O)cc(-c2ccccn2)n1 (centres undefined),36.7
18,COCCN1C(=O)[C@]2(CC[C@@H]3CN(C(=O)NCC(C)C)C[C@@H]32)N=C1C,18.1
19,Cc1n[nH]c(C2CN(CCc3cccs3)CCO2)n1 (centres undefined),35.3
20,CC(CNc1cncc(-n2cccn2)n1)N(C)c1ccccc1 (centres undefined),10
21,Cc1cnn(CCNCc2csc(-c3ccsc3)n2)c1,-69.15
22,O=C(NCC1Cn2nnc(-c3cccc(F)c3)c2CO1)c1ccc[nH]1 (centres undefined),9.63
23,Cc1noc(-c2ccnc(Oc3cccc(CN4CCCC4)c3F)c2)n1,83.3
24,CCC(CC)C(O)CNC(=O)Cc1c[nH]c2ncccc12 (centres undefined),2.38
25,COc1ccc(F)c(NCc2ccc(C(=O)N(C)C)[nH]2)c1,-22.6
26,O=C(c1nc2sccn2c1-c1ncc[nH]1)N1CCCCC1,50.2
27,CNS(=O)(=O)c1cccc(C(C)NCc2ccc(F)cc2F)c1 (centres undefined),65.4
